Test results taken from the supplement of paper PMC4954754.
± gives the uncertainty stated by the source.

The compounds below were run on HEK293T-Rex XBP1-RLuc (assay: XBP1-RLuc splicing reporter activation, triplicate, relative to 500 nM thapsigargin (% of thapsigargin); higher = stronger IRE1/XBP1s reporter activation). Settings: 6.8 µM; 18 h; screen: confirmation.
Protocol: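 HEK293T-Rex cells stably expressing the ERSE-firefly luciferase (BiP promoter, ATF6-preferring) or XBP1-splicing Renilla luciferase (IRE1/XBP1s) reporter, 1536-well plates, compound at 6.8 µM for 18 hr at 37 °C; luminescence read […] and expressed as % activation = 100*(compound - median DMSO)/(median 500 nM thapsigargin - median DMSO). Primary screen was single-pass; confirmation screen in triplicate (mean ± SD).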
With `CCCc1cc(C(=O)Nc2cc(C)ccc2O)no1` the “XBP1-RLuc splicing reporter activation” value was 24.5 ± 4.7.
With `O=C1N/C(=C/c2ccc(O)cc2)C(=O)N1c1cccc(Cl)c1` the “XBP1-RLuc splicing reporter activation” value was 61.1 ± 1.4.
With `CC1(C)Cc2ccccc2/C(=C/C(=O)C(=O)N/N=C/c2ccc(O)c(O)c2)N1` the “XBP1-RLuc splicing reporter activation” value was 16.2 ± 2.9.
With `Nc1nc(Nc2ccc(Cl)c(Cl)c2)nc2ccccc12` the “XBP1-RLuc splicing reporter activation” value was 11.3 ± 0.79.
With `N#C/C(=C\c1ccc(O)c(O)c1)C(=O)Nc1ccccc1` the “XBP1-RLuc splicing reporter activation” value was 13.3 ± 0.68.
With `CN(C)c1ccc(/C=N/NC(=O)c2cccc(Br)c2)cc1` the “XBP1-RLuc splicing reporter activation” value was 1.93 ± 3.2.
For `Oc1ccc(-c2csc3nc(-c4ccccc4)nn23)c(O)c1`, the “XBP1-RLuc splicing reporter activation” value was 15.3 ± 1.7.
For `COc1cccc(/C=N\NC(=O)c2n[nH]c3c2CCC3)c1`, the “XBP1-RLuc splicing reporter activation” value was 2.25 ± 1.
`Cn1cccc1/C=C1/SC(=Nc2ccccc2)NC1=O` was tested, and the “XBP1-RLuc splicing reporter activation” value was 5.98 ± 0.28.
In the case of `O=C1N/C(=C/c2ccc(O)cc2)C(=O)N1c1ccccc1`, the “XBP1-RLuc splicing reporter activation” value is reported as 49 ± 4.5.
With `COc1ccc(N(C(=O)c2ccccc2)S(=O)(=O)c2cc(OC)ccc2OC)cc1` the “XBP1-RLuc splicing reporter activation” value was 59.2 ± 7.4.
For `Cc1ccc(O)c(NC(=O)c2cc(-c3cccnc3)on2)c1`, the “XBP1-RLuc splicing reporter activation” value was 19.8 ± 0.85.
In the case of `O=C(Nc1ccc2c(c1)OCCO2)C(=O)Nc1ccccc1Cl`, the “XBP1-RLuc splicing reporter activation” value is reported as -0.329 ± 3.7.
With `O=[N+]([O-])c1ccc(N/N=C/c2ccccc2O)cc1` the “XBP1-RLuc splicing reporter activation” value was 2.37 ± 0.96.
For `Cc1ccc(O)c(NC(=S)NC(=O)/C=C/c2ccco2)c1`, the “XBP1-RLuc splicing reporter activation” value was 1.05 ± 0.43.
In the case of `Cc1ccc(O)c(NC(=O)c2cc(-c3cccs3)on2)c1`, the “XBP1-RLuc splicing reporter activation” value is reported as 22.7 ± 1.2.
With `CC(C)CNC(=O)c1cc(-c2ccc(F)cc2)no1` the “XBP1-RLuc splicing reporter activation” value was 4.97 ± 1.2.
In the case of `O=C(CC(=O)Nc1ccc2nc3n(c(=O)c2c1)CCCCC3)NCc1ccco1`, the “XBP1-RLuc splicing reporter activation” value is reported as 22.3 ± 2.9.
With `Cc1ccc2nc(NC(=O)c3cccc4ccccc34)sc2c1` the “XBP1-RLuc splicing reporter activation” value was 4.94 ± 1.5.
In the case of `O=C1/C(=C/c2ccc(O)c(O)c2)Oc2cc(O)ccc21`, the “XBP1-RLuc splicing reporter activation” value is reported as 12.6 ± 0.23.
In the case of `NC(=O)c1c(NC(=O)c2cccc3ccccc23)sc2c1CCC2`, the “XBP1-RLuc splicing reporter activation” value is reported as 9.06 ± 0.86.
With `Cc1ccccc1NC(=O)c1sc2nc(N)c(C#N)c(-c3ccc(C(C)C)cc3)c2c1N` the “XBP1-RLuc splicing reporter activation” value was 15.4 ± 2.4.
With `Oc1ccc(-c2csc(-c3ccccc3)n2)cc1O` the “XBP1-RLuc splicing reporter activation” value was 31.3 ± 3.1.
For `CCOc1ccc2nc(NC(=O)c3ccn(C)n3)sc2c1`, the “XBP1-RLuc splicing reporter activation” value was -1.23 ± 2.
With `CC(=O)N1CCc2c([nH]c3ccccc23)C12CCN(CCCOc1ccccc1)CC2` the “XBP1-RLuc splicing reporter activation” value was 65.9 ± 4.
`Cc1cccc2c1[nH]c1nc(N/N=C\c3c[nH]c4ccccc34)nnc12` was tested, and the “XBP1-RLuc splicing reporter activation” value was 21.8 ± 1.6.
In the case of `CCCCNC(=O)c1cc(-c2ccc(F)cc2)on1`, the “XBP1-RLuc splicing reporter activation” value is reported as 7.08 ± 0.26.
For `O=C(N/N=C/c1ccc(Cl)cc1)c1n[nH]c2c1CCCC2`, the “XBP1-RLuc splicing reporter activation” value was 3.79 ± 8.1.
In the case of `COc1ccc(C2C=C3Oc4ccccc4N=C3NN2)cc1` (stereo not given), the “XBP1-RLuc splicing reporter activation” value is reported as 4.19 ± 0.13.
In the case of `CCCCCCc1ccc(-c2ncc(N)cn2)cc1`, the “XBP1-RLuc splicing reporter activation” value is reported as 12.9 ± 0.42.
With `N#Cc1c(NC(=O)c2ccc3ncsc3c2)sc2c1CCC2` the “XBP1-RLuc splicing reporter activation” value was 1.45 ± 1.6.
`CC(C)CC(c1nnnn1C1CCCC1)N1CCN(C(=O)c2ccco2)CC1` (stereo not given) was tested, and the “XBP1-RLuc splicing reporter activation” value was 10.6 ± 2.2.
With `COc1ccccc1-c1cnnc(N/N=C/c2c[nH]c3ccccc23)n1` the “XBP1-RLuc splicing reporter activation” value was 8 ± 0.78.
In the case of `C(=N/Nc1nnc2c(n1)[nH]c1ccccc12)/c1c[nH]c2ccccc12`, the “XBP1-RLuc splicing reporter activation” value is reported as 9.3 ± 1.4.
`O=C1/C(=C/c2ccc(O)c(O)c2)SC(=S)N1c1ccc(O)cc1` was tested, and the “XBP1-RLuc splicing reporter activation” value was 14.6 ± 1.1.
`Cc1cc(C)nc(/N=C(\N)Nc2ccc(OCc3ccc(Cl)cc3)cc2)n1` was tested, and the “XBP1-RLuc splicing reporter activation” value was 81.2 ± 5.9.
For `CCCCNNC(=O)c1ccc(Br)cc1`, the “XBP1-RLuc splicing reporter activation” value was 9.12 ± 0.67.
`Cc1ccc(/C=N/NC(=O)c2cccc(F)c2)cc1` was tested, and the “XBP1-RLuc splicing reporter activation” value was 2.01 ± 0.32.
`Cc1nc(-c2ccc(C(=O)Nc3ccc(O)cc3)cc2)cs1` was tested, and the “XBP1-RLuc splicing reporter activation” value was 19.3 ± 0.19.
In the case of `Oc1ccc(/C=N/Nc2cccc(Cl)n2)c(O)c1`, the “XBP1-RLuc splicing reporter activation” value is reported as 10.9 ± 0.95.
